Results on 62 molecules are retold here after PubChem BioAssay AID588342 (National Center for Advancing Translational Sciences (NCATS), 2011).

The whole screen tested about 360,000 compounds, of which about 25,000 (6.9%) were called active. Entries that show only a call come without a potency. Not shown: some 9% with an inconclusive outcome. Calls come from the whole dose curve; as a rule, active = well fitted inhibition curve with a large enough effect; inconclusive = small, poorly fitted or top-dose-only effect; inactive = flat fitted curve, though single readings scatter. For the sample, actives were picked, then their nearest neighbours and some compounds at random.
Potency is the fitted concentration of half-maximal effect.

Luciferin 4-monooxygenase (Photinus pyralis), sequence (P08659 whole entry, looked up): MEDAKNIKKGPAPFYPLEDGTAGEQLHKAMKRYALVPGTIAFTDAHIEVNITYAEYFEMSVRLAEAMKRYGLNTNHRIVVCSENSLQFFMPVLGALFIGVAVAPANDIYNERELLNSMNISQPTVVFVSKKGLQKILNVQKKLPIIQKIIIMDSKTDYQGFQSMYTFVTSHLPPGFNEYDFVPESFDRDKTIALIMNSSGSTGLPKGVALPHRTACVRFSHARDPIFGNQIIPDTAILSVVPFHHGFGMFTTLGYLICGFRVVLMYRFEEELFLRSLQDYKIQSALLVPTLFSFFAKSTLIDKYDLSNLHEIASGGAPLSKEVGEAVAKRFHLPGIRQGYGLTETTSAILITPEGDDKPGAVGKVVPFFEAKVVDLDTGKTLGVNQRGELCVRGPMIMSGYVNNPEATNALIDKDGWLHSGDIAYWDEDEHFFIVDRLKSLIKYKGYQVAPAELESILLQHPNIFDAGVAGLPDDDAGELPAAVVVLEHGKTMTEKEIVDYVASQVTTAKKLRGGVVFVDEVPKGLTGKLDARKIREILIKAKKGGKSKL

The test addresses Luciferin 4-monooxygenase (Photinus pyralis) (UniProt P08659). As to the kind of experiment: qHTS profiling assay for firefly luciferase inhibitor/activator using purifed enzyme and Km concentrations of substrates (counterscreen for miR-21 project). Note: nearly all actives have a fitted effect of over 55% in size. The note with it: purified FLuc, luminescence inhibition; series mostly up to 57.5 µM. The method in brief:
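Purified P. pyralis luciferase (10nM final) with 10uM D-luciferin and 10uM ATP (Km levels) in 50mM Tris acetate pH 7.5, 10mM Mg acetate, 0.01% Tween-20, 0.05% BSA; qHTS 6-point titration, ~60 µM downward; luminescence read.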
(In qHTS, concentration-response curves come from the screen itself.)
With `Nc1cccc(S(=O)(=O)Nc2ccc(SC(F)F)cc2)c1`, the Potency result was “inactive”.

Turning to `Cc1cccc(C(=O)N2CCc3cc(CNC(=O)Cc4ccc(F)cc4)ccc32)c1`, the Potency result was “inactive”.

With `Cc1cc(C)c(-c2n[nH]c3c2C(c2ccccc2F)N(CCO)C3=O)c(O)c1` (configuration not stated), the Potency result was “inactive”.

Take `O=C(/C=C/c1cn(-c2ccccc2)nc1-c1ccc2c(c1)OCCO2)NCCCN1CCOCC1`: the Potency entry was “inactive”.

On to `CC(=O)c1cccc(NC(=O)C2CCN(C(=O)c3ccccc3Cl)CC2)c1`, for which the Potency result was “inactive”.

As for `O=C(/C=C/c1ccc(Cl)cc1)Nc1ccc(Br)cn1`, the Potency entry was “inactive”.

Take `COc1ccc(NC(=O)NCc2ccc3c(c2)OCO3)c(OC)c1`: the Potency result was “inactive”.

Take `CCOc1cc(/C=C(\C#N)C(=O)Nc2ccccc2C)ccc1OCc1cc(=O)n2nc(CC)sc2n1`: the Potency entry was “inactive”.

With `Cn1c(=O)c2c(SCC(=O)NCC3CCCO3)nc(-c3ccccc3F)nc2n(C)c1=O` (configuration not stated), the Potency entry was “inactive”.

On to `COc1cccc(-c2coc3cc4oc(=O)c(CC(=O)O)c(C)c4cc23)c1`, for which the Potency is 19 µM (active).

With `O=C(Nc1ncccc1O)c1ccc(S(=O)(=O)N2CCCCCC2)cc1`, the Potency result is “inactive”.

For the molecule `Cc1ccc(CN2CCCn3nc(C(=O)NCc4ccccc4Cl)cc3C2=O)cc1`, the Potency result was “inactive”.

Turning to `Cc1ccc(C(=O)NCCNC(=O)c2cnccn2)cc1`, the Potency entry is “inactive”.

In the case of `COc1ccc(C2C(=O)N(C3CCCCCC3)CC(=O)N2CCc2ccc(Cl)cc2)cc1OC` (configuration not stated), the Potency entry is “inactive”.

With `CCN(CCCNC(=O)c1cc(Nc2ccc(OC)cc2)nc2ccccc12)c1cccc(C)c1`, the Potency result was “inactive”.

As for `Cc1ccc(-c2noc(CSc3nnnn3-c3ccccc3)n2)cc1`, the Potency entry was “inactive”.

Take `CCN(CC)CC(=O)Nc1nn(-c2ccccc2)nc1C(N)=O`: the Potency entry was “inactive”.

As for `Cc1cc(C)cc(NC(=O)CCS(=O)(=O)c2cc3c4c(c2)CCN4C(=O)CC3)c1`, the Potency result is “inactive”.

As to `Cc1ccc(O)c(NC(=O)COc2cc(C)ccc2C)c1`, the Potency result is “inactive”.

Consider `COc1cc2c(cc1OC)/C(=C/C(=O)c1ccc(NC(C)=O)cc1)NCC2`, for which the Potency is 16.9 µM (active).

With `COc1cccc2cc(C(=O)N(C)C)c(=O)oc12`, the Potency entry is “inactive”.

With `COc1ccc(OCc2cc(C(=O)N3CCCC3)no2)c2ccccc12`, the Potency is 9.53 µM (active).

Consider `COc1ccc(OCC(=O)Nc2ccc(NC(=O)c3ccco3)c(C)c2)cc1`, for which the Potency entry was “inactive”.

Take `Cc1cccc(OCC(=O)N(Cc2ccc(C(C)C)cc2)Cc2ccco2)c1C`: the Potency entry is “inactive”.

With `C#CCSc1nnc(-c2sc3ccccc3c2Cl)o1`, the Potency is 5.36 µM (active).

With `CCOc1ccccc1NC(=O)CN1CCN(S(=O)(=O)c2ccc(Br)cc2)CC1`, the Potency result was “inactive”.

As for `O=C(CSc1nnc(COc2ccc(Cl)cc2)n1Cc1ccco1)N1CCNC1=O`, the Potency entry is “inactive”.

As for `O=C(O)c1ccc2c(=O)n3c(nc2c1)/C(=C/c1ccc(Cl)c([N+](=O)[O-])c1)CC3`, the Potency result was “inactive”.

For `Cc1ccc(C(=O)Cn2cc([N+](=O)[O-])nc2C)cc1`, the Potency result was “inactive”.

Turning to `COc1ccc(CCn2cc3c(c2-c2ccc(Br)cc2)c(=O)n(C)c(=O)n3C)cc1OC`, the Potency result was “inactive”.

As to `COc1ccc([N+](=O)[O-])cc1NC(=O)CCc1ccccc1`, the Potency result is “inactive”.

As for `Cc1ccc(C(=O)COC(=O)c2cccc(N3C(=O)c4c(C)nc5ccccc5c4C3=O)c2)cc1C`, the Potency was 2.69 µM (active).

Consider `FC(F)(F)c1cnc(Oc2ccccc2-c2nnc(-c3ccc(Cl)cc3)o2)c(Cl)c1`, for which the Potency entry was “inactive”.

For the molecule `O=c1c(=O)n(Cc2c(F)cccc2Cl)ccn1Cc1ccccc1`, the Potency result was “inactive”.

Regarding `Cc1csc2nc(COC(=O)c3ccccc3NC(=O)c3ccccc3Cl)cc(=O)n12`, the Potency entry is “inactive”.

Take `O=C(NCc1ccc2c(c1)OCO2)c1ccc(Cl)s1`: the Potency entry is “inactive”.

Take `CCn1c(CSc2nc(C)cc(C)n2)nnc1SCC(N)=O`: the Potency result was “inactive”.

Take `CCOc1ccc(CC(=O)Nc2ccc(S(=O)(=O)Nc3cc(C)on3)cc2)cc1OCC`: the Potency result was “inactive”.

For the molecule `Cc1ccccc1C(=O)Nc1ccc(N2CCCCCC2)cc1`, the Potency was 10.7 µM (active).

Turning to `Cc1cccc(NC(=O)Nc2ccc3c(c2)OCO3)n1`, the Potency was 2.69 µM (active).

As for `Cc1ccc(S(=O)(=O)N2CCN(C(=O)COC(=O)c3c(C)noc3C)CC2)c(C)c1`, the Potency result was “inactive”.

For the molecule `O=C(Nc1cccnc1Oc1ncnc2cc(Cl)ccc12)c1ccc(F)cc1`, the Potency result was “inactive”.

For `Nc1nnc(SCC(=O)NCC(=O)Nc2ccc(F)c(F)c2F)s1`, the Potency result is “inactive”.

As for `N#C/C(=C(/O)Cc1cccc2ccccc12)c1nc2ccccc2s1`, the Potency result is “inactive”.

Consider `COc1ccc(C2c3c(oc4ccccc4c3=O)C(=O)N2Cc2ccc3c(c2)OCO3)cc1` (configuration not stated), for which the Potency entry is “inactive”.

Consider `CN(C)S(=O)(=O)c1cccc(NC(=O)COc2ccc3ccccc3c2)c1`, for which the Potency was 6.01 µM (active).

Regarding `O=C(NCc1ccncc1)C1CCN(C(=O)c2cccc(Cl)c2)CC1`, the Potency entry was “inactive”.

For `CC1(C)CC(=O)C=C(c2ccc(Cl)c(C(F)(F)F)c2)C1`, the Potency entry is “inactive”.

For `Brc1ccc(-c2csc(N/N=C/c3ccc4c(c3)OCO4)n2)cc1`, the Potency result is “inactive”.

In the case of `O=C(c1ccc(Cl)c(Cl)c1)N1CCCC1`, the Potency result was “inactive”.

Take `CCSc1nsc(NC(=O)Nc2cccc(C(C)=O)c2)n1`: the Potency was 19 µM (active).

Turning to `CC(=O)N1CCCc2ccc(NS(=O)(=O)c3ccc(F)cc3F)cc21`, the Potency entry was “inactive”.

As for `CSc1ccc(/C=C/C(=O)NC23CC4CC(CC(C4)C2)C3)cc1`, the Potency is 13.5 µM (active).

Take `CCc1ccc(CN(C)C(=O)CCc2nnc(-c3ccc(-c4ccccc4)cc3)o2)nc1`: the Potency is 13.5 µM (active).

`Cc1ccsc1CN(C(=O)c1oc2ccc(Br)cc2c1C)C1CCS(=O)(=O)C1` (configuration not stated): the Potency entry is “inactive”.

With `O=C(/C=C/NCc1ccc(F)cc1)c1ccccc1`, the Potency is 16.9 µM (active).

With `CCC(Sc1nnc(-c2ccc(OC)cc2)c(-c2ccc(OC)cc2)n1)C(=O)NC1CCCCC1` (configuration not stated), the Potency entry is “inactive”.

For `Cc1ccccc1C(=O)O`, the Potency result was “inactive”.

Regarding `O=C(CCSc1ccccc1)N1CCN(c2ccccc2F)CC1`, the Potency was 10.7 µM (active).

On to `COc1ccc(Cl)cc1NC(=O)Cn1c(=O)c2ccccc2n2nncc12`, for which the Potency result was “inactive”.

For the molecule `O=C(Nn1cnc2ccccc2c1=O)c1ccc(F)cc1Cl`, the Potency was 13.5 µM (active).

As to `CC(C#N)(NC(=O)CN1CCN(S(=O)(=O)c2cc(C(F)(F)F)ccc2Cl)CC1)C1CC1` (configuration not stated), the Potency result is “inactive”.
